{"source": "the supplement of paper PMC12636033", "note": "± gives the standard deviation of the averaged measurements. In all, about 33,000 sequences were measured (“E-score (rank enrichment, -0.5 to 0.5)”: median about -0.0075, highest 2% from about 0.23 on). The list comes from a sample in which the highest values are over-represented; it also holds similar and randomly drawn sequences.", "data": [{"tested_on": "WT Max(13-93) synthetic (M65Nle)", "experiment": "PBM 8-mer E-score (E-score (rank enrichment, -0.5 to 0.5)); higher = stronger preferential binding", "experimental": "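Protein binding microarray (universal PBM chip covering all 10-mers in fixed probe flanks) with chemically synthesized human Max(13-93) bHLH-LZ analogs (not full-length Max) bearing noncanonical residues (hArg, Tha, Aib, Nle at 65) and aromatic Cys staples. Read-out per 8-mer (and its reverse complement): E-score (rank-based enrichment, -0.5 to 0.5) and Z-score of median probe intensity.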", "values": [{"sequence": "TATATAAA", "PBM 8-mer E-score": "0.196 ± 0.099"}, {"sequence": "ACGTATTA", "PBM 8-mer E-score": "0.165 ± 0.11"}, {"sequence": "ATTAACAG", "PBM 8-mer E-score": "0.0545 ± 0.024"}, {"sequence": "GATATTAC", "PBM 8-mer E-score": "0.237 ± 0.02"}, {"sequence": "AACTATTG", "PBM 8-mer E-score": "0.139 ± 0.033"}, {"sequence": "TGTGGAAA", "PBM 8-mer E-score": "0.249 ± 0.072"}, {"sequence": "ATGTAACG", "PBM 8-mer E-score": "0.0739 ± 0.012"}, {"sequence": "AGATAACC", "PBM 8-mer E-score": "0.0122 ± 0.027"}, {"sequence": "CACACGTC", "PBM 8-mer E-score": "0.0446 ± 0.022"}, {"sequence": "AAATCTCG", "PBM 8-mer E-score": "0.017 ± 0.054"}, {"sequence": "TCACACGA", "PBM 8-mer E-score": "0.0202 ± 0.039"}, {"sequence": "CCCCTCCC", "PBM 8-mer E-score": "0.239 ± 0.16"}, {"sequence": "ATGGTAAG", "PBM 8-mer E-score": "0.12 ± 0.15"}, {"sequence": "CGCACAGC", "PBM 8-mer E-score": "-0.171 ± 0.087"}, {"sequence": "CACATGTG", "PBM 8-mer E-score": "0.435 ± 0.007"}, {"sequence": "CAGGATAC", "PBM 8-mer E-score": "-0.144 ± 0.019"}, {"sequence": "CAAAATAA", "PBM 8-mer E-score": "0.239 ± 0.012"}, {"sequence": "ATTAAGTA", "PBM 8-mer E-score": "0.259 ± 0.051"}, {"sequence": "ATTTGTTC", "PBM 8-mer E-score": "0.241 ± 0.11"}, {"sequence": "CCGTTTCG", "PBM 8-mer E-score": "-0.0232 ± 0.051"}, {"sequence": "CGTGAGCA", "PBM 8-mer E-score": "-0.0547 ± 0.079"}, {"sequence": "ACGAAATG", "PBM 8-mer E-score": "0.158 ± 0.068"}, {"sequence": "CTTTTCAC", "PBM 8-mer E-score": "0.241 ± 0.17"}, {"sequence": "CGAACTTC", "PBM 8-mer E-score": "-0.102 ± 0.023"}, {"sequence": "AAACCCAG", "PBM 8-mer E-score": "-0.00534 ± 0.0017"}, {"sequence": "GCATAACC", "PBM 8-mer E-score": "-0.0331 ± 0.022"}, {"sequence": "ATCTGATC", "PBM 8-mer E-score": "-0.138 ± 0.17"}, {"sequence": "TGGAGGAA", "PBM 8-mer E-score": "-0.0087 ± 0.04"}, {"sequence": "AAATTATC", "PBM 8-mer E-score": "0.158 ± 0.031"}, {"sequence": "AGGCCCTC", "PBM 8-mer E-score": "0.00332 ± 0.043"}, {"sequence": "CATACACA", "PBM 8-mer E-score": "0.228 ± 0.099"}, {"sequence": "CTACCCGC", "PBM 8-mer E-score": "-0.143 ± 0.13"}, {"sequence": "AAACTACC", "PBM 8-mer E-score": "0.0484 ± 0.067"}, {"sequence": "AACGGTAT", "PBM 8-mer E-score": "0.0275 ± 0.051"}, {"sequence": "AATGCCGC", "PBM 8-mer E-score": "-0.0772 ± 0.0051"}, {"sequence": "AAGAGTAA", "PBM 8-mer E-score": "0.0887 ± 0.095"}, {"sequence": "CCCCCATC", "PBM 8-mer E-score": "0.0485 ± 0.11"}, {"sequence": "TAATGTGA", "PBM 8-mer E-score": "0.233 ± 0.075"}, {"sequence": "AGCTGGAT", "PBM 8-mer E-score": "-0.164 ± 0.054"}, {"sequence": "AAAATGAA", "PBM 8-mer E-score": "0.138 ± 0.00081"}, {"sequence": "AATAATAG", "PBM 8-mer E-score": "0.14 ± 0.12"}, {"sequence": "GACAGTAC", "PBM 8-mer E-score": "0.0423 ± 0.12"}, {"sequence": "GCGTTTAA", "PBM 8-mer E-score": "0.0231 ± 0.056"}, {"sequence": "ATAATTAG", "PBM 8-mer E-score": "0.237 ± 0.16"}, {"sequence": "GTGTGCCA", "PBM 8-mer E-score": "-0.0682 ± 0.094"}, {"sequence": "GTATATTA", "PBM 8-mer E-score": "0.226 ± 0.027"}, {"sequence": "AACATGCA", "PBM 8-mer E-score": "0.202 ± 0.039"}, {"sequence": "CGAGGAAA", "PBM 8-mer E-score": "0.0336 ± 0.072"}, {"sequence": "CCCTTCTA", "PBM 8-mer E-score": "0.2 ± 0.016"}, {"sequence": "AACAATGC", "PBM 8-mer E-score": "0.161 ± 0.14"}, {"sequence": "CTGCATGA", "PBM 8-mer E-score": "-0.175 ± 0.057"}, {"sequence": "CGTATTCA", "PBM 8-mer E-score": "-0.00816 ± 0.064"}, {"sequence": "CATACATG", "PBM 8-mer E-score": "0.245 ± 0.026"}, {"sequence": "AATAAAAA", "PBM 8-mer E-score": "0.256 ± 0.11"}, {"sequence": "ATTGCATG", "PBM 8-mer E-score": "0.163 ± 0.15"}, {"sequence": "ACACGACC", "PBM 8-mer E-score": "0.0326 ± 0.019"}, {"sequence": "ACGTGGCG", "PBM 8-mer E-score": "0.296 ± 0.05"}, {"sequence": "CACAATAC", "PBM 8-mer E-score": "0.204 ± 0.018"}, {"sequence": "CGCGGCCA", "PBM 8-mer E-score": "-0.0571 ± 0.036"}, {"sequence": "GTGTGAAA", "PBM 8-mer E-score": "0.1684 ± 0.00099"}, {"sequence": "ACGAAGTG", "PBM 8-mer E-score": "0.00194 ± 0.018"}, {"sequence": "CACGTGAC", "PBM 8-mer E-score": "0.4879 ± 0.0015"}, {"sequence": "CAAAATGG", "PBM 8-mer E-score": "0.116 ± 0.0099"}, {"sequence": "ACACTTAT", "PBM 8-mer E-score": "0.0681 ± 0.02"}, {"sequence": "CAAATCCA", "PBM 8-mer E-score": "0.0485 ± 0.13"}, {"sequence": "ATGTGTAC", "PBM 8-mer E-score": "0.184 ± 0.011"}, {"sequence": "CACGTGGC", "PBM 8-mer E-score": "0.4858 ± 0.0018"}, {"sequence": "CATGTATC", "PBM 8-mer E-score": "0.185 ± 0.028"}, {"sequence": "CCGGCAAC", "PBM 8-mer E-score": "-0.301 ± 0.024"}, {"sequence": "TATGATCA", "PBM 8-mer E-score": "0.0122 ± 0.2"}, {"sequence": "AATAAATA", "PBM 8-mer E-score": "0.168 ± 0.017"}, {"sequence": "ATATTACG", "PBM 8-mer E-score": "0.241 ± 0.0048"}, {"sequence": "TATTATCA", "PBM 8-mer E-score": "0.2 ± 0.026"}, {"sequence": "AGAATGCC", "PBM 8-mer E-score": "-0.0707 ± 0.0056"}, {"sequence": "TGAGATCA", "PBM 8-mer E-score": "-0.0342 ± 0.1"}, {"sequence": "CTTGCCCC", "PBM 8-mer E-score": "-0.0869 ± 0.1"}, {"sequence": "ATGTATTA", "PBM 8-mer E-score": "0.225 ± 0.086"}, {"sequence": "CACGAGGG", "PBM 8-mer E-score": "0.1535 ± 0.0012"}, {"sequence": "ATAAAATA", "PBM 8-mer E-score": "0.244 ± 0.0078"}, {"sequence": "TGAGATAA", "PBM 8-mer E-score": "0.116 ± 0.07"}, {"sequence": "ACATTGTA", "PBM 8-mer E-score": "0.153 ± 0.06"}, {"sequence": "TCTGAAGA", "PBM 8-mer E-score": "-0.204 ± 0.095"}, {"sequence": "AGTTAACA", "PBM 8-mer E-score": "0.0439 ± 0.0024"}, {"sequence": "TCCTTTCA", "PBM 8-mer E-score": "0.177 ± 0.086"}, {"sequence": "ACGTTATG", "PBM 8-mer E-score": "0.24 ± 0.0059"}, {"sequence": "GGATAAAA", "PBM 8-mer E-score": "0.116 ± 0.12"}]}]}
